The structures appear in SMILES notation. About 6,000 (1.7%) of roughly 360,000 compounds were called active. Another 8% or so got no clear call; they are omitted. The call rests on the fitted dose curve; in most records, active means well fitted cell-killing curve with a large enough effect; inconclusive means small, poorly fitted or top-dose-only effect, or effect the other way; inactive means flat fitted curve, though single readings scatter. The entries come from a sample that favours actives as a whole. Where a call stands in place of a potency, no number is given.
Potency means the concentration at half of the fitted maximal effect.

This test can be described thus: qHTS for induction of synthetic lethality in tumor cells producing 2HG: qHTS for the HT-1080-NT fibrosarcoma cell line.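 Further: NT is the 2HG producing partner of a matched IDH1 knockdown line; nearly all actives have a fitted effect of over 55% in size.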 To be noted: HT-1080-NT fibrosarcoma viability, CellTiter-Glo ATP luminescence, 48 h; series mostly up to 46.1 µM. Put shortly: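 Viability by CellTiter-Glo luminescence after 48 h compound exposure at 37C of HT-1080-NT cells (750/well, RPMI, 5% FBS). % activity scaled between DMSO wells and medium-only wells, then curve-fitted and categorized by curve class.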
A general note: Quantitative high-throughput screening tests each substance at several concentrations.
With `Cc1ccc(C(O)c2ncc(-c3ccccc3F)[nH]2)cc1F` (stereo not drawn), the Potency entry was “inactive”. As for `COC(=O)COc1cccc2c(=O)n(CC(=O)NCCc3ccc(OC)c(OC)c3)ccc12`, the entry is “inactive”; as for `CCN(CC(=O)Nc1ccc(NC(C)=O)cc1)C(=O)C1CC(=O)N(c2ccc3c(c2)OCCO3)C1` (stereo not drawn), “inactive”. On to `COc1ccc(Br)c(Cn2c(C)c(C(=O)NCc3cccs3)sc2=O)c1`, for which the Potency entry is “inactive”.

Take `CC(C)Cc1ccc(-c2cc3nc(NCc4cccc(Cl)c4)ccn3n2)cc1`: the Potency is 23.1 µM (active). As for `Cc1cc(C)c2c(=O)n3c(nc2c1)C(CC(C)C)NC(=O)c1cc2ccccc2cc1-3` (stereo not drawn), the Potency entry is “inactive”. Turning to `COc1ccc(-c2cc(NC=O)c3ncc(-c4cccc(C(=O)N(C)C)c4)n3c2)c(OC)c1`, the Potency entry was “inactive”.

For `COc1ccc(OC)c(NC(=O)C2(C)CCN2C(=O)Cc2ccccc2)c1` (stereo not drawn), the Potency result is “inactive”. To `CCCC(=O)N1CCC1(C)C(=O)NCc1ccc(SC)cc1` (stereo not drawn) belongs “inactive”; to `CCOC(=O)C1=C(c2ccc(OC)cc2)C(=O)c2ccccc2C1=O`, 5.8 µM (active). As for `Clc1ccc2nc(-c3ccccc3)nc(C(Cl)Cl)c2c1`, the figure is 4.61 µM (active). With `O=C(c1ccc(Oc2ccc(Cl)cc2)c([N+](=O)[O-])c1)N1CCCC1`, the Potency result is “inactive”. As for `COc1cccc(CNc2nc(NCc3cccs3)nc3ccsc23)c1`, the Potency is 18.4 µM (active).

`Cc1cc(C)n(-c2nc(C(F)(F)F)nc3ccccc23)n1`: the Potency result is “inactive”. Take `C[C@H](CO)N1C[C@H](C)[C@H](CN(C)C(=O)c2ccncc2)OCc2ccccc2-c2c(n(C)c3ccccc23)C1=O`: the Potency entry is “inactive”. As to `Cc1ccc(-c2c(N)nc3ncccn23)cc1`, the Potency result is “inactive”. On to `COc1ccc(C(=O)OCC(=O)Nc2cc(C)on2)cc1F`, for which the Potency result is “inactive”. In the case of `O=C1C=C(c2ccc(Cl)cc2)C(=O)N1Nc1ccccc1`, the Potency is 23.1 µM (active). Take `Cc1ccc(NC(=O)Cn2sc3ccccc3c2=O)cc1`: the Potency entry is “inactive”. On to `COc1ccc(C(CC(=O)Nc2ccc(C)cc2)NC(=O)C(F)(F)F)cc1` (stereo not drawn), for which the Potency entry is “inactive”. Consider `COc1cccc(C(=O)Nc2ccc(N3CCCC3)cc2)c1`, for which the Potency was 20.6 µM (active). For `CCOC(=O)C(NC(C)=O)C(=O)Nc1ccc(OC)cc1` (stereo not drawn), the Potency result was “inactive”.

Consider `Cc1cc2oc(=O)cc(CN(C)Cc3ccccc3)c2cc1Cl`, for which the Potency entry is “inactive”. Take `CCOC(=O)c1ccccc1OC(=O)Oc1ccccc1C(=O)OCC`: the Potency entry is “inactive”. As for `C[C@@H]1CN([C@H](C)CO)S(=O)(=O)c2ccc(C#CC3CCCCC3)cc2O[C@H]1CN(C)C(=O)Cc1ccncc1`, the entry is “inactive”; as for `Cc1cccc(C)c1NC(=O)CN1CCN(c2ccc(F)cc2)CC1`, “inactive”. As for `COc1ccc(NC(=O)CNC(=O)Cc2ccccc2)cc1OC`, the entry is “inactive”. Take `C[C@H]1CN(c2ccc(Br)cc2)C(=O)[C@@H]1CC(=O)Nc1ccc(Br)cc1`: the Potency entry was “inactive”. As for `CCCOc1ccccc1C1CC(=O)Nc2cc3c(cc21)OCO3` (stereo not drawn), the figure is 8.2 µM (active).

Regarding `O=C(O)c1cccc(NC(=O)c2cc(-c3cccc(Cl)c3)nc3ccccc23)c1`, the Potency entry was “inactive”. As for `O=C(NC(=O)c1ccccc1)Nc1ccccc1O`, the Potency result is “inactive”. Regarding `Cc1ccc(Oc2ccc3c(c2)C(=O)N(c2cccc4cccnc24)C3=O)cc1`, the Potency result is “inactive”. To `CCOC(=O)C(C)n1cnc2c(nnn2-c2cccc(OC)c2)c1=O` (stereo not drawn) belongs “inactive”; to `O=C1NC(c2cccc(Cl)c2)Nc2ccccc21` (stereo not drawn), 11.6 µM (active); to `COc1ccc(CC(NC(C)=O)C(=O)NC2CCN(C(=O)C3CC3)CC2)cc1OC` (stereo not drawn), “inactive”.

On to `C[C@H]1COc2cc(N3CCSCC3)ccc2S(=O)(=O)N1`, for which the Potency entry is “inactive”.

`CCCc1c(C)nc2scc(-c3ccc(Cl)cc3)n2c1=O`: the Potency entry is “inactive”.

Consider `COc1ccc(S(=O)(=O)NC(=O)C2(C)CCN2C(=O)COc2ccc(Cl)cc2)cc1` (stereo not drawn), for which the Potency result was “inactive”. Consider `COc1ccc(C)cc1-n1nnnc1SCc1nc2ccccc2c(=O)[nH]1`, for which the Potency is 14.6 µM (active). `CC1C(=O)N(Cc2cn(CC3CCCCC3)nn2)CCS(=O)(=O)N1Cc1ccc(-c2cccc(N(C)C)c2)cc1` (stereo not drawn): the Potency entry was “inactive”. On to `COc1ccc2c(c1)CCCO[C@]21O[C@H](CCO)C[C@H](O)[C@H]1O`, for which the Potency result was “inactive”. In the case of `COC(=O)C1=CN(Cc2ccc(OC)c(OC)c2)C=C(C(=O)OC)C1c1cccs1`, the Potency entry was “inactive”. As for `O=C(NCc1cccnc1)c1cc(C2CCCN(C(=O)C3CCCCC3)C2)on1` (stereo not drawn), the entry is “inactive”; as for `COc1cccc(NC(=O)C2(C)CCN2Cc2ccccc2Cl)c1` (stereo not drawn), “inactive”. On to `COc1ccccc1-n1nnnc1SCC(=O)NC(=O)Cc1ccccc1`, for which the Potency entry was “inactive”. For the compound `CCOc1ccc2[nH]c(=O)c(CN(Cc3nnnn3CCc3ccccc3)CC3CCCO3)cc2c1` (stereo not drawn), the Potency result is “inactive”. For `COC(=O)C[C@H]1C[C@@H]2c3cc(N(C)C)ccc3O[C@@H]2[C@H](CO)O1`, the Potency entry was “inactive”.

Regarding `COc1ccc(C(=O)C2CCCN(Cc3cccn3-c3ccccn3)C2)c(C)c1` (stereo not drawn), the Potency was 8.2 µM (active). Turning to `Cc1ccc(C(=O)N2CCCc3ccccc32)c(Cl)c1`, the Potency entry is “inactive”. For the compound `COc1ccc(C(=O)N2CCCCC2c2cc(C(=O)Nc3ccc(F)c(Cl)c3)no2)cc1` (stereo not drawn), the Potency entry was “inactive”. With `Nc1ncnc2c1ncn2[C@@H]1O[C@H](C(=O)N2CCSC2)[C@@H](O)[C@H]1O`, the Potency result was “inactive”. With `CCCC(=O)N1CCC1(C)C(=O)NCc1ccc(C(C)C)cc1` (stereo not drawn), the Potency result was “inactive”. With `COc1ccc(CNC(=O)c2ccc(-c3cccnc3)c3ccoc23)cc1OC`, the Potency result was “inactive”. As for `CC(=O)C1=CCC(c2ccccc2)N(S(=O)(=O)c2ccc(C)cc2)C1` (stereo not drawn), the entry is “inactive”; as for `Cc1c(C(=O)NCc2ccc(C#N)cc2)sc(=O)n1Cc1ccc(C(=O)N(C)C)cc1`, “inactive”; as for `COC(=O)c1ccc2nc(-c3ccc(Cl)cc3)c(Cc3cccc(F)c3)n2c1`, “inactive”.

For the compound `Oc1ccc(-c2onc3ccc(Cl)cc23)cc1`, the Potency entry is “inactive”. With `COC(=O)c1sc(NC(=S)NC(=O)c2ccc(C)cc2)nc1C`, the Potency entry is “inactive”.

The values above are taken from PubChem BioAssay AID686970 (National Center for Advancing Translational Sciences (NCATS), 2013).
